According to PubChem BioAssay (NCI):
Compounds without any hit were thinned out: in the full panel of roughly 79,000, 15% have a hit. A number with no mark means an inactive call. The source made the active and inactive calls. Rule as the data show it: active = growth inhibition above about 70%; inactive = the rest.

Columns and labels:
[1] = NCI Yeast Anticancer Drug Screen. Data for the rad50 strain (AID 155);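 also: 0% = growth of vehicle-only cultures of the same strain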; conditions: S. cerevisiae rad50 strain growth inhibition, stronger effect = higher value; at 50.0 µM unless noted
In short: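 Vehicle-treated cultures provide the reference for the growth inhibition reported for compound-exposed, repair-deficient yeast.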

[2] = NCI Yeast Anticancer Drug Screen. Data for the mec2-1 strain (AID 157); conditions: S. cerevisiae mec2-1 strain, stronger effect = higher value; at 50.0 µM unless noted
In short: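 Strain: mec2-1 (DNA repair/cell cycle alteration). Compound exposure, then growth measured; inhibition expressed relative to vehicle.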

[3] = NCI Yeast Anticancer Drug Screen. Data for the sgs1 mgt1 strain (AID 161);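 also: 0% = growth of cultures given vehicle only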; conditions: S. cerevisiae sgs1 mgt1 strain, stronger effect = higher value; at 50.0 µM unless noted
In short: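 Read-out: growth inhibition vs vehicle controls. Cells: mutant yeast strain deficient in DNA damage repair.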

[4] = NCI Yeast Anticancer Drug Screen. Data for the cln2 rad14 strain (AID 165);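 also: 0% = growth equal to vehicle treated cultures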; conditions: S. cerevisiae cln2 rad14 strain, stronger effect = higher value; at 50.0 µM unless noted
In short: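 Compounds are applied to the cln2 rad14 yeast strain, and growth is then compared with that of vehicle-treated cultures to give inhibition.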

[5] = NCI Yeast Anticancer Drug Screen. Data for the bub3 strain (AID 167); conditions: S. cerevisiae bub3 mutant strain, stronger effect = higher value; at 50.0 µM unless noted
In short: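 Mutant yeast screening strain plus compound; vehicle-treated cultures serve as the 0% inhibition reference.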

[6] = NCI Yeast Anticancer Drug Screen. Data for the mlh1 rad18 strain (AID 175); conditions: S. cerevisiae mlh1 rad18 strain growth inhibition, stronger effect = higher value; at 50.0 µM unless noted
In short: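 Read-out is yeast growth inhibition, calculated against vehicle-only controls. The compound was applied to a strain engineered with DNA damage repair alterations.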

SMILES	growth inhibition [1]	growth inhibition [2]	growth inhibition [3]	growth inhibition [4]	growth inhibition [5]	growth inhibition [6]
Cc1nn2c(nnn2CCO)c1-c1ccccc1	10.7%	-5.65%	-15%	-10.6%	-25.4%	15.8%
O=C1c2ccccc2-c2c1c1ccccc1c(=O)n2-c1ccccc1	-1.7%	-26.1%	6%	-5.85%	-13.6%	-51.6%
Oc1ccccc1/C=N/N1C(=S)N(C23CC4CC(CC(C4)C2)C3)C(=Nc2ccccc2)C1=Nc1ccccc1	-8.55%	-16.2%	-23.2%	2.35%	-3%	-14.3%
O=C1[C@H]2ON(c3ccccc3)C(c3ccccc3)[C@H]2C(=O)N1c1ccc(Cc2ccc(N3C(=O)[C@@H]4ON(c5ccccc5)C(c5ccccc5)[C@@H]4C3=O)cc2)cc1 (stereo partly specified)	3.1%	3.45%	12.6%	21.5%	26.5%	11.8%
CN(C)c1ccc(/C=N/Nc2nc3ccccc3c(=O)n2-c2ccccc2)cc1	-3.05%	-16.1%	6.55%	17.9%	26.1%	-3.7%
COC(=O)CCSCc1ccccc1	2.65%	2.55%	-1.6%	-10%	4.8%	3.55%
O=c1c2ccccc2[nH]c(=S)n1C1CCCC1	-7.85%	-6.55%	15.1%	-19.9%	39.4%	-2.15%
CC1(C)C2(Cl)C(Cl)=C(Cl)C13C(Cl)(c1ccc([N+](=O)[O-])cc1C1(Cl)C(Cl)(Cl)C4(Cl)C(Cl)=C(Cl)C13C4(C)C)C2(Cl)Cl (stereo unspecified)	0.55%	-10.1%	-27.9%	-7.6%	-2.5%	13%
O=P(O)(O)OC1OC(CO)C(O)C(O)C1O (stereo unspecified)	-16.5%	-26.2%	-3.9%	-25.6%	-24.8%	-4.75%
O=C(O)c1cccc(S(=O)(=O)c2ccc([N+](=O)[O-])cc2)c1	-0.25%	0.55%	4.9%	-6.15%	-5.7%	14.2%
Fc1ccc(/C=C2/c3cc(Cl)ccc3-c3c(Cl)cc(Cl)cc32)cc1	44.6%	3.25%	15.7%	-5.1%	-3.5%	5.5%
OC(c1ccccc1)(c1ccccc1)C1/C(=C/c2ccccc2)C1Cc1ccccc1 (stereo unspecified)	4.85%	2.4%	-7.9%	-8.1%	-3.75%	3%
c1ccc(C2Cc3ccccc3C2c2ccccc2)cc1 (stereo unspecified)	9.85%	11%	22.8%	-17.8%	-7.6%	-13.3%
COc1cc2c3cc1Oc1cc(ccc1O)C[C@@H]1c4c(cc(OC)c(O)c4Oc4ccc(cc4)C[C@@H]3[N+](C)(C)CC2)CC[N+]1(C)C	-23.2%	-43.1%	-40.4%	68.6%	-35.6%	6.7%
CCOC(=O)c1c[nH]c2c(Cl)c(Cl)ccc2c1=O	-4.65%	-19.1%	-1.1%	12.9%	9.25%	-6.95%
O=C(NC(CO)Cc1ccccc1)OCc1ccccc1 (stereo unspecified)	-4.15%	-5.25%	0%	5.45%	8.1%	-7.65%
CN(/N=C/c1cccs1)c1ccc(Cl)cc1[N+](=O)[O-]	-29.4%	-8.95%	-13.8%	0.95%	-7.45%	-1%
CC1(C)C2CCC3(C2)CS(=O)(=O)N2OC231 (stereo unspecified)	6.55%	-35.9%	-31.1%	-20.1%	-26.9%	-9.7%
CCN(CC)CC(=O)Nc1ccc2c(c1)C(=O)c1ccc(NC(=O)CN(CC)CC)cc1C2=O	22.1%	8%	-4.5%	16.4%	-1.2%	-8%
O=C(Nc1ccc(Cl)c(Cl)c1)N(CCO)Cc1ccccc1	88.7% (active)	97% (active)	97.2% (active)	90% (active)	95.5% (active)	94.4% (active)
Oc1ccc2ccccc2c1/C=C/c1ccc2c(Br)cc(Br)c(O)c2n1	60.6%	41.1%	28.7%	38%	64.9%	65.3%

SMILES	growth inhibition [1]	growth inhibition [2]	growth inhibition [3]	growth inhibition [4]	growth inhibition [5]	growth inhibition [6]
COC(=O)c1cc(Br)cc(Br)c1N	26.1%	-12.9%	0.3%	-35.1%	3.6%	32.4%
COc1ccc2c(c1)OC[C@@H]1c3cc(NS(=O)(=O)c4ccccc4)cc(OCc4ccccc4)c3O[C@H]21	-16.4%	-8.75%	-13.5%	-17.3%	1.4%	-6.55%
NNC(=O)c1c(O)ccc2ccccc12	19.2%	-28.1%	23.4%	20.2%	-4.2%	12.6%
CC(=O)NC(CCCCNC(=O)N(CCCl)N=O)C(=O)NCc1ccccc1 (stereo unspecified)	1.2%	-1.15%	0.7%	14.7%	-2.35%	-1.85%
O=C(O)CCNC(=O)CNC(=O)OCc1ccccc1	3.9%	10.6%	-2.85%	5.55%	-0.25%	-9.65%
Cc1cc(C)nc(NS(=O)(=O)c2ccc(NC(=O)c3cccc4c(Nc5ccc(S(=O)(=O)Nc6nc(C)cc(C)n6)cc5)c5ccc(Cl)cc5nc34)cc2)n1	27.4%	35.7%	24.3%	33%	19.6%	30.7%
CCC(=O)OC(CCC1CCCO1)CCC1CCCO1 (stereo unspecified)	11.5%	12.2%	3.75%	12.4%	22.9%	-3.55%
Cc1ccc(N(C)S(=O)(=O)c2ccccc2)cc1	11.4%	-31.3%	15.4%	4.25%	22.6%	4.55%
Nc1c(Cl)ncnc1NCc1ccco1	5.25%	-4.2%	-13.8%	-13.8%	-1.05%	-7.85%
Cn1c(-c2csc(-c3ccc(Cl)cc3)n2)n[nH]c1=S	5.65%	12.8%	11.6%	8.3%	6.35%	-36.1%
CC(CC(=O)c1ccccc1)[N+](=O)[O-] (stereo unspecified)	-10.6%	-6.35%	-3.3%	-12.6%	-7.85%	15.8%
CCCCCSC(=O)C(N)=O	10.9%	7.45%	6.7%	-25.8%	-7.45%	4%
CC(=O)NC(CCC(C)C)C(=O)O (stereo unspecified)	-0.05%	25.2%	4.75%	-13.6%	15.6%	-7.35%
C=CCONC(=O)c1ccc(Cl)cc1	0.5%	1.75%	-4.2%	-5.5%	-19.2%	27.3%
CCCCCCCNC(=O)C(C)Br (stereo unspecified)	17.6%	26.6%	16.6%	-41.9%	19.7%	22.1%
O=C(O)c1nc2ccccc2nc1C(=O)O	-27.9%	-7.65%	-13.4%	-17.6%	-7.95%	-3.85%
CC(C)OC(=O)Nc1cccc(Cl)c1F	15.9%	-10.8%	-6.2%	-0.75%	8.2%	8.65%
Cc1ccccc1C(=O)c1cccc2cccc(C(=O)c3ccccc3C)c12	13%	0.75%	-10.8%	7.8%	10.8%	1.15%
CN1C(=O)N(c2cc(Cl)cc(Cl)c2)C(=N)C1=S	7.1%	1.75%	17.6%	-3.1%	32.5%	37.5%
CC(C)=CC1(C)/C(=N\O)C(C)(CC(C)C)C(=O)N1O (stereo unspecified)	-7.15%	-15.2%	-11.8%	-2.2%	-5.65%	-19.4%
